{"source": "PubChem BioAssay (EPA / NIEHS)", "note": "Calls of active or inactive are those of the source. Rule for the calls: active = hit-call score of the fitted dose curve at least 0.9, where 1 is the maximum; inactive = score below 0.9."}
{"test": "ATG_NRF2_ARE_CIS: Attagene CIS-FACTORIAL HepG2 Assay for human Nuclear Factor Erythroid 2 Related Factor 2 (NFR2) response to Antioxidant Response Elements (ARE) (AID 2282992);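 for AC50: reporter mRNA level measured by RT-PCR and capillary electrophoresis fluorescence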", "conditions": "HepG2 Attagene ARE/NRF2 reporter, transcription factor activity; actives raise or lower the signal", "how_it_was_run": "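HepG2 cells transiently transfected with multiplexed cis-regulated reporter transcription units measure endogenous transcription factor activity. Reporter mRNA at 24 h is quantified by RT-PCR, fluorescent labelling and capillary electrophoresis, with bidirectional fitting relative to DMSO.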"}
{"smiles": "CCN(CC)c1ccccc1", "outcome": "inactive"}
{"smiles": "FC(F)(F)C(F)(C(F)(F)F)C(F)(F)C(F)(F)CC1CO1", "note": "(configuration not stated)", "outcome": "inactive"}
{"smiles": "CCOP(=S)(OCC)SCSc1ccc(Cl)cc1", "AC50": "29.6 µM (active)"}
{"smiles": "c1nc[nH]n1", "outcome": "inactive"}
{"smiles": "Clc1ccc(Oc2ccccc2)cc1", "AC50": "177 µM (active)"}
{"smiles": "c1cc2c3c(cccc3c1)CC2", "outcome": "inactive"}
{"smiles": "CCN(CC)C1CCCCC1", "outcome": "inactive"}
{"smiles": "Cc1cc(C)c(C(=O)P(=O)(c2ccccc2)c2ccccc2)c(C)c1", "AC50": "4.78 µM (active)"}
{"smiles": "CCCCC(CC)COP(=O)(Oc1ccccc1)Oc1ccccc1", "note": "(configuration not stated)", "AC50": "12.2 µM (active)"}
{"smiles": "CCOc1ccc(C(C)(C)COCc2cccc(Oc3ccccc3)c2)cc1", "outcome": "inactive"}
{"smiles": "CCCCN(CC)C(=O)SCCC", "outcome": "inactive"}
{"smiles": "COP(=O)(O)OC", "outcome": "inactive"}
{"smiles": "Cc1cccc(N)c1", "outcome": "inactive"}
{"smiles": "Nc1ccc(Sc2ccc(N)cc2)cc1", "AC50": "50.4 µM (active)"}
{"smiles": "O=C(O)C1C(C(=O)O)C2(Cl)C(Cl)=C(Cl)C1(Cl)C2(Cl)Cl", "note": "(configuration not stated)", "outcome": "inactive"}
{"smiles": "Nc1cc2c3c(c1)C(c1ccccc1)=N[C@@H](NC(=O)c1cccnc1)C(=O)N3CC2", "outcome": "inactive"}
{"smiles": "CCOP(=S)(OCC)SCSCC", "AC50": "73 µM (active)"}
{"smiles": "OCC1CO1", "note": "(configuration not stated)", "outcome": "inactive"}
{"smiles": "O=P(OCC(Br)CBr)(OCC(Br)CBr)OCC(Br)CBr", "note": "(configuration not stated)", "AC50": "23.4 µM (active)"}
{"smiles": "c1ccc(OP(Oc2ccccc2)Oc2ccccc2)cc1", "outcome": "inactive"}
{"smiles": "CCOS(=O)(=O)OCC", "outcome": "inactive"}
{"smiles": "ClC1=C(Cl)C2(Cl)C3C(Cl)C(Cl)CC3C1(Cl)C2(Cl)Cl", "note": "(configuration not stated)", "AC50": "14.8 µM (active)"}
{"smiles": "CC(Cl)(Cl)C(=O)O", "outcome": "inactive"}
{"smiles": "OCC(F)(F)OC(F)(F)C(F)(F)OC(F)(F)CO", "outcome": "inactive"}
{"smiles": "CCCN(CCC)c1c([N+](=O)[O-])cc(C(C)C)cc1[N+](=O)[O-]", "AC50": "38.4 µM (active)"}
{"smiles": "C=CC(=O)OCC(CC)(COC(=O)C=C)COC(=O)C=C", "AC50": "1.65 µM (active)"}
{"smiles": "CC(Cl)CN(C)C", "note": "(configuration not stated)", "AC50": "28.4 µM (active)"}
{"smiles": "Oc1ccc(I)cc1", "AC50": "67.3 µM (active)"}
{"smiles": "N#C/C=C/c1ccccc1", "outcome": "inactive"}
{"smiles": "CO/N=C(/C(=O)OC)c1ccccc1COc1ccccc1C", "AC50": "3.96 µM (active)"}
{"smiles": "CC1(C)CN=C(NN=C(/C=C/c2ccc(C(F)(F)F)cc2)/C=C/c2ccc(C(F)(F)F)cc2)NC1", "AC50": "3.06 µM (active)"}
{"smiles": "O=C(O)C(F)(F)OC(F)(F)C(F)(F)OC(F)(F)C(=O)O", "outcome": "inactive"}
{"smiles": "[N-]=[N+]=[N-]", "outcome": "inactive"}
{"smiles": "O=C(O)C=CC(F)(C(F)(F)F)C(F)(F)F", "outcome": "inactive"}
{"smiles": "CCCCc1ccccc1", "outcome": "inactive"}
{"smiles": "ClC(Cl)(Cl)c1ccccc1", "outcome": "inactive"}
{"smiles": "O=[N+]([O-])c1ccccc1", "outcome": "inactive"}
{"smiles": "CSC(C)(C)C=NO", "outcome": "inactive"}
{"test": "ATG_Oct_MLP_CIS: Attagene CIS-FACTORIAL HepG2 Assay for human Octamer-Binding Transcription Factor (Oct) (AID 2282993)", "conditions": "HepG2 Attagene cis-factorial Oct reporter, mRNA; actives raise or lower the signal", "how_it_was_run": "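Multiplexed cis-reporter assay in human liver HepG2 cells, 24 h incubation. Reporter RNA amplified and labelled, then resolved by capillary electrophoresis; DMSO serves as negative control and baseline.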"}
{"smiles": "CCN(CC)c1ccccc1", "outcome": "inactive"}
{"smiles": "FC(F)(F)C(F)(C(F)(F)F)C(F)(F)C(F)(F)CC1CO1", "note": "(configuration not stated)", "outcome": "inactive"}
{"smiles": "CCOP(=S)(OCC)SCSc1ccc(Cl)cc1", "outcome": "inactive"}
{"smiles": "c1nc[nH]n1", "outcome": "inactive"}
{"smiles": "Clc1ccc(Oc2ccccc2)cc1", "outcome": "inactive"}
{"smiles": "c1cc2c3c(cccc3c1)CC2", "outcome": "inactive"}
{"smiles": "CCN(CC)C1CCCCC1", "outcome": "inactive"}
{"smiles": "Cc1cc(C)c(C(=O)P(=O)(c2ccccc2)c2ccccc2)c(C)c1", "outcome": "inactive"}
{"smiles": "CCCCC(CC)COP(=O)(Oc1ccccc1)Oc1ccccc1", "note": "(configuration not stated)", "AC50": "87.1 µM (active)"}
{"smiles": "CCOc1ccc(C(C)(C)COCc2cccc(Oc3ccccc3)c2)cc1", "outcome": "inactive"}
{"smiles": "CCCCN(CC)C(=O)SCCC", "outcome": "inactive"}
{"smiles": "COP(=O)(O)OC", "outcome": "inactive"}
{"smiles": "Cc1cccc(N)c1", "outcome": "inactive"}
{"smiles": "CC(C)(C)c1ccc(O)cc1", "AC50": "166 µM (active)"}
{"smiles": "Nc1ccc(Sc2ccc(N)cc2)cc1", "outcome": "inactive"}
{"smiles": "O=C(O)C1C(C(=O)O)C2(Cl)C(Cl)=C(Cl)C1(Cl)C2(Cl)Cl", "note": "(configuration not stated)", "outcome": "inactive"}
{"smiles": "Nc1cc2c3c(c1)C(c1ccccc1)=N[C@@H](NC(=O)c1cccnc1)C(=O)N3CC2", "AC50": "52.9 µM (active)"}
{"smiles": "CCOP(=S)(OCC)SCSCC", "outcome": "inactive"}
{"smiles": "OCC1CO1", "note": "(configuration not stated)", "outcome": "inactive"}
{"smiles": "O=P(OCC(Br)CBr)(OCC(Br)CBr)OCC(Br)CBr", "note": "(configuration not stated)", "outcome": "inactive"}
{"smiles": "c1ccc(OP(Oc2ccccc2)Oc2ccccc2)cc1", "outcome": "inactive"}
{"smiles": "CCOS(=O)(=O)OCC", "outcome": "inactive"}
{"smiles": "ClC1=C(Cl)C2(Cl)C3C(Cl)C(Cl)CC3C1(Cl)C2(Cl)Cl", "note": "(configuration not stated)", "outcome": "inactive"}
{"smiles": "CC(Cl)(Cl)C(=O)O", "outcome": "inactive"}
{"smiles": "OCC(F)(F)OC(F)(F)C(F)(F)OC(F)(F)CO", "outcome": "inactive"}
{"smiles": "CCCN(CCC)c1c([N+](=O)[O-])cc(C(C)C)cc1[N+](=O)[O-]", "outcome": "inactive"}
{"smiles": "C=CC(=O)OCC(CC)(COC(=O)C=C)COC(=O)C=C", "AC50": "25.5 µM (active)"}
{"smiles": "CC(Cl)CN(C)C", "note": "(configuration not stated)", "outcome": "inactive"}
{"smiles": "Oc1ccc(I)cc1", "outcome": "inactive"}
{"smiles": "N#C/C=C/c1ccccc1", "outcome": "inactive"}
{"smiles": "CO/N=C(/C(=O)OC)c1ccccc1COc1ccccc1C", "AC50": "21.9 µM (active)"}
{"smiles": "CC1(C)CN=C(NN=C(/C=C/c2ccc(C(F)(F)F)cc2)/C=C/c2ccc(C(F)(F)F)cc2)NC1", "AC50": "20.8 µM (active)"}
{"smiles": "O=C(O)C(F)(F)OC(F)(F)C(F)(F)OC(F)(F)C(=O)O", "outcome": "inactive"}
{"smiles": "[N-]=[N+]=[N-]", "outcome": "inactive"}
{"smiles": "O=C(O)C=CC(F)(C(F)(F)F)C(F)(F)F", "outcome": "inactive"}
{"smiles": "CCCCc1ccccc1", "outcome": "inactive"}
{"smiles": "ClC(Cl)(Cl)c1ccccc1", "outcome": "inactive"}
{"smiles": "O=[N+]([O-])c1ccccc1", "outcome": "inactive"}
{"smiles": "CSC(C)(C)C=NO", "outcome": "inactive"}
